Reference: the supplement of paper PMC7261846
Structures can show the parent of a compound that is named as a salt. ± gives the uncertainty stated by the source.

Test system: Candida albicans SNY425 biofilm
Assay: biofilm OD600 with compound plus antifungal (OD600 (absorbance)); higher = more biofilm remaining
[1] = assay detail: disruption of 24-h mature biofilm (compound + antifungal for a second 24 h)
[2] = assay detail: sustained inhibition (compound + antifungal during 90-min adherence and 24-h growth)

| Structure (SMILES) | biofilm OD600 [1] | biofilm OD600 [2] |
| --- | --- | --- |
| C[C@H](CS)C(=O)N1CCC[C@H]1C(=O)O [Captopril] + C[C@@H]1[C@H](O)[C@@H](C)/C=C/C=C/C=C/C=C/C=C/C=C/C=C/[C@H](O[C@@H]2O[C@H](C)[C@@H](O)[C@H](N)[C@@H]2O)C[C@@H]2O[C@](O)(C[C@@H](O)C[C@@H](O)[C@H](O)CC[C@@H](O)C[C@@H](O)CC(=O)O[C@H]1C)C[C@H](O)[C@H]2C(=O)O [amphotericin B] (first compound 12.5 µM) | 0.285 ± 0.011 | 0.214 ± 0.0071 |
| Nc1ccc(CC(CC(=O)O)C(=O)O)cc1 [4-Amino-D, L-benzylsuccinic acid] + CC[C@H](C)C[C@H](C)CCCCCCCCC(=O)N[C@H]1C[C@@H](O)[C@@H](NCCN)NC(=O)[C@@H]2[C@@H](O)CCN2C(=O)[C@H]([C@H](O)CCN)NC(=O)[C@H]([C@H](O)[C@@H](O)c2ccc(O)cc2)NC(=O)[C@@H]2C[C@@H](O)CN2C(=O)[C@H]([C@@H](C)O)NC1=O [caspofungin] (first compound 12.5 µM) | 0.295 ± 0.016 | 0.187 ± 0.0071 |
| CC1CNc2c(cccc2S(=O)(=O)N[C@@H](CCCNC(=N)N)C(=O)N2CC[C@@H](C)C[C@@H]2C(=O)O)C1 (stereo partly specified) [Argatroban] + CC[C@H](C)C[C@H](C)CCCCCCCCC(=O)N[C@H]1C[C@@H](O)[C@@H](NCCN)NC(=O)[C@@H]2[C@@H](O)CCN2C(=O)[C@H]([C@H](O)CCN)NC(=O)[C@H]([C@H](O)[C@@H](O)c2ccc(O)cc2)NC(=O)[C@@H]2C[C@@H](O)CN2C(=O)[C@H]([C@@H](C)O)NC1=O [caspofungin] (first compound 12.5 µM) | 0.285 ± 0.017 | 0.182 ± 0.0063 |
| O=c1oc(Cl)c(Cl)c2ccccc12 [3,4-Dichloroisocoumarin] + CC[C@H](C)C[C@H](C)CCCCCCCCC(=O)N[C@H]1C[C@@H](O)[C@@H](NCCN)NC(=O)[C@@H]2[C@@H](O)CCN2C(=O)[C@H]([C@H](O)CCN)NC(=O)[C@H]([C@H](O)[C@@H](O)c2ccc(O)cc2)NC(=O)[C@@H]2C[C@@H](O)CN2C(=O)[C@H]([C@@H](C)O)NC1=O [caspofungin] (first compound 12.5 µM) | 0.246 ± 0.014 | 0.21 ± 0.014 |
| CC1(C)C[C@@H]1C(=O)N/C(=C\CCCCSC[C@H](N)C(=O)O)C(=O)O [Cilastatin] + CC[C@H](C)C[C@H](C)CCCCCCCCC(=O)N[C@H]1C[C@@H](O)[C@@H](NCCN)NC(=O)[C@@H]2[C@@H](O)CCN2C(=O)[C@H]([C@H](O)CCN)NC(=O)[C@H]([C@H](O)[C@@H](O)c2ccc(O)cc2)NC(=O)[C@@H]2C[C@@H](O)CN2C(=O)[C@H]([C@@H](C)O)NC1=O [caspofungin] (first compound 12.5 µM) | 0.283 ± 0.0048 | 0.199 ± 0.02 |
| O=C(O)CNC(=O)C(CS)Cc1ccccc1 (racemic) [DL-Thiorphan] + C[C@@H]1[C@H](O)[C@@H](C)/C=C/C=C/C=C/C=C/C=C/C=C/C=C/[C@H](O[C@@H]2O[C@H](C)[C@@H](O)[C@H](N)[C@@H]2O)C[C@@H]2O[C@](O)(C[C@@H](O)C[C@@H](O)[C@H](O)CC[C@@H](O)C[C@@H](O)CC(=O)O[C@H]1C)C[C@H](O)[C@H]2C(=O)O [amphotericin B] (first compound 12.5 µM) | 0.264 ± 0.0083 | 0.164 ± 0.012 |
| CC(C)(C)NC(=O)[C@@H]1CN(Cc2cccnc2)CCN1C[C@@H](O)C[C@@H](Cc1ccccc1)C(=O)N[C@H]1c2ccccc2C[C@H]1O [indinavir] + C[C@@H]1[C@H](O)[C@@H](C)/C=C/C=C/C=C/C=C/C=C/C=C/C=C/[C@H](O[C@@H]2O[C@H](C)[C@@H](O)[C@H](N)[C@@H]2O)C[C@@H]2O[C@](O)(C[C@@H](O)C[C@@H](O)[C@H](O)CC[C@@H](O)C[C@@H](O)CC(=O)O[C@H]1C)C[C@H](O)[C@H]2C(=O)O [amphotericin B] (first compound 12.5 µM) | 0.283 ± 0.0099 | 0.228 ± 0.0076 |
| CC(C)C[C@H](NC(=O)[C@H]1O[C@@H]1C(=O)O)C(=O)NCCCCN=C(N)N + C[C@@H]1[C@H](O)[C@@H](C)/C=C/C=C/C=C/C=C/C=C/C=C/C=C/[C@H](O[C@@H]2O[C@H](C)[C@@H](O)[C@H](N)[C@@H]2O)C[C@@H]2O[C@](O)(C[C@@H](O)C[C@@H](O)[C@H](O)CC[C@@H](O)C[C@@H](O)CC(=O)O[C@H]1C)C[C@H](O)[C@H]2C(=O)O [amphotericin B] (first compound 12.5 µM) | 0.266 ± 0.0082 | 0.209 ± 0.0073 |
| CC(C)C[C@H](NP(=O)(O)O[C@@H]1O[C@@H](C)[C@H](O)[C@@H](O)[C@H]1O)C(=O)N[C@@H](Cc1c[nH]c2ccccc12)C(=O)O [Phosphoramidon] + OC(Cn1cncn1)(Cn1cncn1)c1ccc(F)cc1F [fluconazole] (first compound 12.5 µM) | 0.255 ± 0.0097 | 0.156 ± 0.0037 |
| CNC(=O)[C@H](Cc1c[nH]c2ccccc12)NC(=O)[C@@H](CC(=O)NO)CC(C)C + OC(Cn1cncn1)(Cn1cncn1)c1ccc(F)cc1F [fluconazole] (first compound 12.5 µM) | 0.272 ± 0.014 | 0.158 ± 0.0086 |
| N=C(N)Nc1ccc(C(=O)Oc2ccc3cc(C(=N)N)ccc3c2)cc1 [Nafamostat mesylate] + C[C@@H]1[C@H](O)[C@@H](C)/C=C/C=C/C=C/C=C/C=C/C=C/C=C/[C@H](O[C@@H]2O[C@H](C)[C@@H](O)[C@H](N)[C@@H]2O)C[C@@H]2O[C@](O)(C[C@@H](O)C[C@@H](O)[C@H](O)CC[C@@H](O)C[C@@H](O)CC(=O)O[C@H]1C)C[C@H](O)[C@H]2C(=O)O [amphotericin B] (first compound 12.5 µM) | 0.257 ± 0.012 | 0.171 ± 0.011 |
| Nc1ccc(CC(CC(=O)O)C(=O)O)cc1 [4-Amino-D, L-benzylsuccinic acid] + C[C@@H]1[C@H](O)[C@@H](C)/C=C/C=C/C=C/C=C/C=C/C=C/C=C/[C@H](O[C@@H]2O[C@H](C)[C@@H](O)[C@H](N)[C@@H]2O)C[C@@H]2O[C@](O)(C[C@@H](O)C[C@@H](O)[C@H](O)CC[C@@H](O)C[C@@H](O)CC(=O)O[C@H]1C)C[C@H](O)[C@H]2C(=O)O [amphotericin B] (first compound 12.5 µM) | 0.293 ± 0.0096 | 0.185 ± 0.0047 |
| CCN1C(=O)C=CC1=O [N-Ethylmaleimide] + CC[C@H](C)C[C@H](C)CCCCCCCCC(=O)N[C@H]1C[C@@H](O)[C@@H](NCCN)NC(=O)[C@@H]2[C@@H](O)CCN2C(=O)[C@H]([C@H](O)CCN)NC(=O)[C@H]([C@H](O)[C@@H](O)c2ccc(O)cc2)NC(=O)[C@@H]2C[C@@H](O)CN2C(=O)[C@H]([C@@H](C)O)NC1=O [caspofungin] (first compound 4 µM) | 0.281 ± 0.013 | 0.17 ± 0.0037 |
| Cc1ccc(S(=O)(=O)N[C@@H](Cc2ccccc2)C(=O)CCl)cc1 + CC[C@H](C)C[C@H](C)CCCCCCCCC(=O)N[C@H]1C[C@@H](O)[C@@H](NCCN)NC(=O)[C@@H]2[C@@H](O)CCN2C(=O)[C@H]([C@H](O)CCN)NC(=O)[C@H]([C@H](O)[C@@H](O)c2ccc(O)cc2)NC(=O)[C@@H]2C[C@@H](O)CN2C(=O)[C@H]([C@@H](C)O)NC1=O [caspofungin] (first compound 4 µM) | 0.251 ± 0.011 | 0.152 ± 0.013 |
| NC(=O)c1cccc(-c2cccc(OC(=O)NC3CCCCC3)c2)c1 + CC[C@H](C)C[C@H](C)CCCCCCCCC(=O)N[C@H]1C[C@@H](O)[C@@H](NCCN)NC(=O)[C@@H]2[C@@H](O)CCN2C(=O)[C@H]([C@H](O)CCN)NC(=O)[C@H]([C@H](O)[C@@H](O)c2ccc(O)cc2)NC(=O)[C@@H]2C[C@@H](O)CN2C(=O)[C@H]([C@@H](C)O)NC1=O [caspofungin] (first compound 12.5 µM) | 0.283 ± 0.011 | 0.171 ± 0.0069 |
| C[C@H](NC(=O)[C@@H]1CCCN1C(=O)[C@@H]1CCCN1C(=O)[C@@H](O)[C@H](N)Cc1ccccc1)C(N)=O [Apstatin] + CC[C@H](C)C[C@H](C)CCCCCCCCC(=O)N[C@H]1C[C@@H](O)[C@@H](NCCN)NC(=O)[C@@H]2[C@@H](O)CCN2C(=O)[C@H]([C@H](O)CCN)NC(=O)[C@H]([C@H](O)[C@@H](O)c2ccc(O)cc2)NC(=O)[C@@H]2C[C@@H](O)CN2C(=O)[C@H]([C@@H](C)O)NC1=O [caspofungin] (first compound 12.5 µM) | 0.292 ± 0.0095 | 0.185 ± 0.0079 |
| CC(C)CC(=O)N[C@H](C(=O)N[C@H](C(=O)N[C@@H](CC(C)C)[C@@H](O)CC(=O)N[C@@H](C)C(=O)N[C@@H](CC(C)C)[C@@H](O)CC(=O)O)C(C)C)C(C)C [Pepstatin A] + C[C@@H]1[C@H](O)[C@@H](C)/C=C/C=C/C=C/C=C/C=C/C=C/C=C/[C@H](O[C@@H]2O[C@H](C)[C@@H](O)[C@H](N)[C@@H]2O)C[C@@H]2O[C@](O)(C[C@@H](O)C[C@@H](O)[C@H](O)CC[C@@H](O)C[C@@H](O)CC(=O)O[C@H]1C)C[C@H](O)[C@H]2C(=O)O [amphotericin B] (first compound 12.5 µM) | 0.272 ± 0.0097 | 0.199 ± 0.011 |
| NC(=O)c1cccc(-c2cccc(OC(=O)NC3CCCCC3)c2)c1 + C[C@@H]1[C@H](O)[C@@H](C)/C=C/C=C/C=C/C=C/C=C/C=C/C=C/[C@H](O[C@@H]2O[C@H](C)[C@@H](O)[C@H](N)[C@@H]2O)C[C@@H]2O[C@](O)(C[C@@H](O)C[C@@H](O)[C@H](O)CC[C@@H](O)C[C@@H](O)CC(=O)O[C@H]1C)C[C@H](O)[C@H]2C(=O)O [amphotericin B] (first compound 12.5 µM) | 0.295 ± 0.0047 | 0.178 ± 0.0061 |
